# PLK1 PBD inh: inhibitors of human PLK1 polo-box domain binding; Plk1 PBD binding of FITC phosphopeptide, fluorescence polarization; Potency, µM, for inactives: max response, negative = inhibition, most hits filed as inhibitors; P53350; 360,000 tested, 2.8% active; also: series mostly up to about 57 µM; nearly all actives have a fitted effect of over 65% in size
# Target sequence (P53350 whole entry, looked up, the tested form may be a part): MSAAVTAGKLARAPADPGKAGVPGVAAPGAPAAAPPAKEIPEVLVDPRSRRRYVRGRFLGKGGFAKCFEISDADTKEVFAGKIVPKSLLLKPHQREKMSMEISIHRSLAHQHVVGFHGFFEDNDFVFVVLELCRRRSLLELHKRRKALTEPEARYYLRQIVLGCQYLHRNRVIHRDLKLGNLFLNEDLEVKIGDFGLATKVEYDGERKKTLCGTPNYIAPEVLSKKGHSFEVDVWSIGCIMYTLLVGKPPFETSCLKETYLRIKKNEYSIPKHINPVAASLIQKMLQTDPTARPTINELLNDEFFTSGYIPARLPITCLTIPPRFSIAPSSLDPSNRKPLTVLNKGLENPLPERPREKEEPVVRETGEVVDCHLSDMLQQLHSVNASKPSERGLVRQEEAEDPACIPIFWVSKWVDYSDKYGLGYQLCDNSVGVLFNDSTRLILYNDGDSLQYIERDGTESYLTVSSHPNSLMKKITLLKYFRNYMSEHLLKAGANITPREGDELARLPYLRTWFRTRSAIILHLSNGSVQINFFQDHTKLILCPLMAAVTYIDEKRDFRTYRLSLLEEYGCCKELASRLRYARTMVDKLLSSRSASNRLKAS
# VDR inh: inhibitors of human vitamin D receptor; VDR-SRC2-3 peptide fluorescence polarization, 2 h; P11473; 400,000 tested, 0.93% active; Potency, µM, for inactives: max response, negative = inhibition, actives largely listed as inhibitors; AID 504847
#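 Inhibition of the VDR/SRC2-3 peptide interaction is quantified by fluorescence polarization. Compounds (23 nl, pintool) incubate with the reagents for 2 hours at ambient room temperature.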
# TDP1 cell CPT: growth inhibition of DT40 Tdp1-/-;hTDP1 cells with camptothecin (screen for TDP1 inhibitors). chicken DT40 Tdp1-/-;hTDP1 cells + 20 nM CPT, ATP luminescence, 48 h. Potency, µM (titrated, usually from 46.2 µM), without a hit: at the top dose activity change, negative = growth inhibition, actives largely listed as inhibitors. 420,000 tested, 12% active; also: nearly all actives have a fitted effect of over 55% in size
#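 Chicken DT40 Tdp1-/- cells stably complemented with human TDP1 were seeded at 400 cells/well in medium containing 20 nM camptothecin, exposed to pin-transferred compounds, and grown at 37 °C for at least 48 hr. Viability was read as ATP luminescence.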
# TDP1 cell noCPT: qHTS for Inhibitors of human tyrosyl-DNA phosphodiesterase 1 (TDP1): qHTS in cells in absence of CPT | DT40 Tdp1-/- hTDP1 cells, no CPT, ATP luminescence, 48 h | Potency, µM (highest dose often 46.2 µM), for the others: at the top dose activity change, negative = growth inhibition, usual class: inhibitors | 420,000 tested, 15% active | AID 686978, 2013; also: nearly all actives have a fitted effect of over 55% in size
#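 No-CPT arm: Tdp1-/-;hTDP1 DT40 cells (400/well) plus compounds, incubated ≥48 hr at 37 °C. Readout CellTiter-Glo luminescence.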
# TDP1 block: inhibitors of human tyrosyl-DNA phosphodiesterase TDP1; 350,000 tested, 0.28% active; Potency, µM (titrated, usually from 130 µM), inactives show at the top dose activity change, negative = inhibition, most hits filed as inhibitors; Q9NUW8; AID 485290; recombinant TDP1, AlphaScreen DNA substrate cleavage; also: nearly all actives have a fitted effect of over 40% in size
#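 Recombinant E. coli-expressed Tdp1 (1 nM) preincubated with compound 15 min at RT, then 5'-biotin/3'-phosphotyrosine-FITC DNA substrate (15 nM) added for 5 min. AlphaScreen beads (10 ug/ml) added, 10 min RT; tyrosine-FITC cleavage read as signal loss.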
# GCN5L2 inh: blocks human GCN5L2 histone acetyltransferase. GCN5L2 HAT assay, ThioGlo1 CoA-SH fluorescence. Q92830. Potency, µM (top dose mostly 58.9 µM), without a hit: at the highest dose activity change, negative = inhibition, hits mostly inhibitors. 390,000 tested, 0.21% active
#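 GCN5L2 (20nM final) in 50mM HEPES, 0.1mM EDTA pH 7.5, 0.01% Tween-20 was preincubated 15 min at room temperature with compound, then given ThioGlo1 (50uM), H3(1-25) peptide (75uM) and acetyl-CoA (70uM); CoA-thiol fluorescence (Ex340/Em540) was read at 0 and 20 min.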
# Numbers without * were called inactive; u = inconclusive; x = not tested or not shown; [ ] = dose if it differs, or a comment. Sampled rows, rich in hits. Any-hit rate of the full collection: about 18%. Calls follow the shape of the dose curve; as a rule, active = well fitted curve in the direction sought with a large enough effect; inconclusive = small, poorly fitted or top-dose-only effect, or another doubt; inactive = no such curve, though single readings can be large; an effect the other way counts as inactive or inconclusive. % is scaled to controls: 0 for no effect and ±100 for the full control effect; potency is read from the fitted curve at half-maximal effect.
SMILES,PLK1 PBD inh,VDR inh,TDP1 cell CPT,TDP1 cell noCPT,TDP1 block,GCN5L2 inh
COc1ccc(N2CCN(S(=O)(=O)CCNC(=O)C3CCCCC3)CC2)cc1,-8%,-15%,u,-1%,0%,-4%
CN1CCN(c2ccc(NC(=S)NC(=O)c3cccc4c(Cl)cccc34)cc2)CC1,-13%,-1%,16µM*,u,5%,1%
O=C(c1ccc(F)cc1)C(CCCCCC(CN1CCOCC1)C(=O)c1ccc(F)cc1)CN1CCOCC1 (stereo unspecified),-1%,-12%,u,18µM*,4%,-3%
CCCC(=O)Nc1nnc(SCc2cc(=O)n3cccc(C)c3n2)s1,x,23%,-5%,-24%,-3%,7%
CC(NC(=O)c1cccc(Nc2nc3ccccc3n3nnnc23)c1)c1ccccc1 (stereo unspecified),x,11%,9.2µM*,7.3µM*,6%,-11%
Cn1cncc1CNc1ncnc2ccc(-c3ccc4c(c3)OCO4)cc12,x,x,x,x,5%,x
CN(C)Cc1ccccc1-c1cccc2nccn12,-4%,x,-21%,-14%,x,x
O=C(Nc1ccc(S(=O)(=O)Nc2cnc3ccccc3n2)cc1)c1cc(F)c(F)cc1Cl,30µM*,u,u,u,x,-6%
COc1ccccc1N1CCN(C(=O)CCCN2C(=O)c3cccc4cccc(c34)C2=O)CC1,-11%,3%,16µM*,29µM*,2%,-13%
Cc1ccc(Cc2c(-c3ccc(F)cc3)nc3ccc(Cl)cn23)cc1,-6%,x,u,u,x,x
CCOC(=O)C1(C)CCCCCN1C(=O)c1ccc(C(F)(F)F)nc1C (stereo unspecified),-13%,x,u,u,x,x
O=C(CCC(=O)N1Cc2ccccc2Oc2ncccc21)NCc1ccccc1Cl,x,-11%,-26%,u,0%,-23%
CCO[C@@H]1OC(C(=O)N2CCCCCCC2)=C[C@H](c2csc3ccccc23)[C@H]1CCCO,4%,-2%,21µM*,23µM*,3%,3%
O=C(Cn1ncc2c([nH]c3ccccc32)c1=O)NCCCN1CCN(c2ccccc2)CC1,-10%,5%,u,u,1%,-6%
CCCN(CCC)Cc1cc(=O)oc2cc(OC)ccc12,-5%,x,u,u,x,x
CC(C)(C)OC(=O)NCCc1nnc(S(=O)(=O)Cc2ccc(Cl)cc2Cl)o1,u,-20%,1.6µM*,2.6µM*,2%,-4%
Cc1ccccc1NC(=O)CSc1nc2c(c(-c3ccco3)c1C#N)CCCC2,-2%,-8%,u,-16%,-4%,1%
CCCc1cc(=O)[nH]c(SCC(=O)N2CCCCCC2)n1,-2%,6%,-6%,17%,-1%,-3%
C/C(=N/NC(=O)c1ccncc1)c1cc2ccc(O)cc2oc1=O,12µM*,3%,9%,-18%,2%,-11%
Cc1cccc(C)c1NC(=O)C(c1ccncc1)N1CCN(CCN(C)C)CC1 (stereo unspecified),-5%,x,11%,14%,x,x
COc1ccc(Nc2ccccc2C(=O)O)cc1,-8%,27%,-2%,2%,0%,-4%
Cc1c(Cl)cccc1NC(=O)Nc1ccc2snnc2c1,x,26%,15µM*,18µM*,5%,-12%
O=C(CSc1nc2ccccc2c(=O)n1Cc1ccco1)N1CCN(c2ccccc2)CC1,-8%,-12%,u,26µM*,4%,-14%
Nn1c(COc2ccccc2F)nnc1SCC(=O)NC1CCS(=O)(=O)C1 (stereo unspecified),0%,-24%,0%,-12%,x,-4%
O=C(NCCc1ccccc1)c1ccc(CSc2nc3cccnc3n2Cc2ccccc2)cc1,x,-5%,u,15µM*,7%,-3%
SMILES,PLK1 PBD inh,VDR inh,TDP1 cell CPT,TDP1 cell noCPT,TDP1 block,GCN5L2 inh
C=CCn1c(=O)c2c3c(sc2n2c(Nc4ccc(C(=O)OCC)cc4)nnc12)CCCC3,-5%,20%,13µM*,12µM*,3%,-4%
ON=C1CCCCC1,x,x,x,x,-6%,x
COC(=O)CN(C(=O)CSc1nnc(-c2cccc(OC)c2)o1)c1ccc(OC)cc1,-14%,21%,u,u,3%,-6%
Cc1ccc(CN2CCC(C(=O)c3ccc(F)cc3)CC2)cc1,-14%,x,-15%,u,x,x
Cc1ccc(CNC(=O)c2nn(C)c3c2CS(=O)(=O)c2ccccc2-3)cc1,30µM*,-26%,16µM*,u,4%,-3%
Cc1cc2nc(-c3ccccc3)c(Cc3cccc(Cl)c3)n2c(C)c1Br,-18%,x,u,26µM*,x,x
COc1ccccc1-c1c(C)nn2c(N3CCC(C)CC3)cc(C)nc12,-10%,-4%,0%,u,x,-2%
COc1ccc(C(=O)Nc2nc(-c3nnn(-c4ccc(F)cc4F)c3C)ns2)cc1,x,-6%,15µM*,13µM*,0%,2%
O=C(C[n+]1ccc(/C=C/c2ccccc2)cc1)c1ccc2c(c1)OCCO2,-6%,-9%,u,9.2µM*,x,0%
Cc1cc2nc(CCN(C(=S)NCC(C)C)C3CCCC3)[nH]c2cc1C,-4%,14%,u,23µM*,3%,-12%
Cc1ccc(Cn2nnc3c(=O)[nH]c(C4CCN(S(=O)(=O)c5cc(C)ccc5C)CC4)nc32)cc1,-8%,16%,u,23µM*,6%,-22%
COc1ccc(Cl)cc1S(=O)(=O)NC(C)C(=O)NCc1ccc2c(c1)OCO2 (stereo unspecified),24µM*,u,u,u,5%,-6%
N#Cc1c(C(F)(F)F)cc(-c2cccs2)nc1SCC(=O)Nc1ccccc1F,x,14%,-28%,u,0%[12.3 µM],-9%
COc1cc(OC)c2c(c1)OC1Cc3cc(OC)c(OC)cc3C2O1 (stereo unspecified),x,x,x,x,8%[21 µM],x
CC(CC(=O)c1ccccc1)=NCC(O)CN=C(C)CC(=O)c1ccccc1 (stereo unspecified),1%,x,u,u,x,x
O=c1c2sc3ccccc3c2n(Cc2ccccc2F)c(=O)n1-c1ccccc1Cl,x,-2%,21µM*,9.2µM*,-1%,-5%
CN1CCN(Cn2cc(/C=C/C(=O)c3ccccc3)c3ccccc32)CC1,6%,-9%,-26%,u,0%,-16%
O=c1[nH]cnc2c1ncn2[C@@H]1O[C@H](CO)[C@@H](O)[C@H]1O,-3%,-23%,-9%,17%,5%,-3%
